Assay results: ChEMBL document CHEMBL1157539, “Thousands of chemical starting points for antimalarial lead identification” (Nature, 2010)

Columns and labels:
Format in all cases: functional
[1] = system: Plasmodium falciparum; assay: GSK_TCMDC: Inhibition of Plasmodium falciparum 3D7 in whole red blood cells, using parasite LDH activity as an index of growth. Test compounds present at 2uM
[2] = system: Plasmodium falciparum; assay: GSK_TCMDC: Inhibition of Plasmodium falciparum Dd2 in whole red blood cells, using parasite LDH activity as an index of growth. Test compounds present at 2uM
[3] = system: HepG2; assay: GSK_TCMDC: Percent inhibition of human HepG2 cell line. Test compounds present at 10uM.

| Structure (SMILES) | Inhibition [1] [%] | Inhibition [2] [%] | Inhibition [3] [%] |
| --- | --- | --- | --- |
| O=C(CCNc1ccnc(NCCc2ccccc2)n1)Nc1ccccc1.O=C(O)C(F)(F)F | 89 | 19 | 7 |
| COc1ccc(C=NN=c2cc(C)[nH]c3ccccc23)c(OC)c1 | 100 | 94 | 24 |
| COc1ccc(-n2ccnc2)cc1CNC1CCN(CC2Cn3c(=O)ccc4ccc(F)c2c43)CC1.O=C(O)C(F)(F)F (stereo unspecified) | 99 | 18 | 25 |
| CC1CN(c2ccc(NC(=O)c3cccs3)cc2)CCN1Cc1cccc(F)c1.O=C(O)C(F)(F)F (stereo unspecified) | 96 | 96 | 5 |
| N#Cc1cccc(C(=O)Nc2ccc(-c3cccc(CN4CCCC4)c3)cc2)c1.O=C(O)C(F)(F)F | 100 | 79 | 15 |
| CC(C)(C)SC1SC(SC(C)(C)C)C(OC(=O)c2ccccc2)C(OC(=O)c2ccccc2)C1OC(=O)c1ccccc1 (stereo unspecified) | 95 | 45 | 0 |
| Cc1cc(=NN=Cc2ccc(Cl)cc2)c2cc(C(F)(F)F)ccc2[nH]1 | 91 | 32 | 0 |
| CCOC(=O)c1c(CN(CC)CC)n(-c2ccccc2)c2cc(Br)c(O)cc12 | 93 | 46 | 14 |
| Br.CC(CCON1C(N)=NC(N)=NC1(C)C)c1ccc(Cl)cc1 (stereo unspecified) | 93 | 97 | 64 |
| ON=C1CCc2cc(-c3cc(-c4ccc(OC5CCNCC5)cc4)oc3-c3ccncc3)ccc21 | 100 | 99 | 34 |
| O=C(Nc1cc(C(F)(F)F)cc(C(F)(F)F)c1)NC(CCCN1CCC2(CC1)OCc1ccccc12)c1ccc(Cl)c(Cl)c1 (stereo unspecified) | 94 | 87 | 26 |
| CC(=O)Nc1cccc(-c2cn(-c3ccc(OCc4cccc(F)c4)c(Cl)c3)c3ncncc23)c1 | 100 | 66 | 7 |
| CN(C)CCC1CCN(CCS(=O)(=O)c2cccc(Nc3ccc(-c4cccc(F)c4)cn3)c2)CC1 | 100 | 59 | 94 |
| COc1ccc(CNCc2ccsc2)cc1-c1ccc(S(=O)(=O)NCCN2CCCC2)c(C)c1.O=C(O)C(F)(F)F | 85 | 43 | 49 |
| OC1CCC(Nc2ccc3ncc(-c4ccc(Cl)cc4)n3n2)CC1 (stereo unspecified) | 97 | 98 | 57 |
| COc1ccc(NS(=O)(=O)c2ccc(C(=O)Nc3ccc(C(F)(F)F)cc3)cc2)cc1N1CCN(CC2CC2)CC1.O=C(O)C(F)(F)F | 92 | 0 | 15 |
| Cc1ccc(Nc2nc(C)cc(NC3CCCC3)n2)cc1 | 100 | 89 | 33 |
| CN1CCC[C@H]1COc1ccc(CN2CC[C@H](NC(=O)c3ccc(Cl)c(Cl)c3)C2)cc1Cl.O=C(O)C(F)(F)F | 97 | 44 | 53 |
| Cl.Fc1cc(Cl)ccc1Nc1ccnc2cc(-c3ccc(CN4CCNCC4)o3)ccc12 | 100 | 99 | 16 |
| COc1ccc(NC(=O)[C@H](CC(C)C)Nc2cc(C)nc(NCc3ccccc3C)n2)cc1.O=C(O)C(F)(F)F | 100 | 78 | 12 |
| CC(=O)Oc1cc(C)ccc1C1CCN(CCCCNC(=O)c2ccc(NC(=O)c3ccc(Cl)cc3)cc2)CC1 | 100 | 57 | 12 |
| COc1cc(/C=C/C(=O)NCC(CCNc2cc(=O)c3ccccc3[nH]2)NCc2cc(Br)cc(Br)c2)cc(OC)c1 (stereo unspecified) | 90 | 28 | 0 |
| Cc1cccc2nc(-c3ccc(-c4cccc(CNCCCN5CCCC5=O)c4)s3)[nH]c12.O=C(O)C(F)(F)F | 100 | 26 | 14 |
| C=C(C)Cn1cc(C2CCN(CCN3CCC(CNC(=O)c4ccc(-c5ccc(C#N)cc5)cc4)CC3)CC2)c2ccccc21 | 99 | 94 | 64 |
| Cc1cccc2nc(-c3ccc(-c4cccc(NC(=O)Cc5c[nH]cn5)c4)cc3)[nH]c12 | 98 | 21 | 13 |
| Cl.FC(F)(F)c1cc(Nc2ncnc3ccc(Br)cc23)ccc1OCc1ccccc1 | 87 | 9 | 12 |
| Br.CC(CON1C(N)=NC(N)=NC1(C)C)Cc1ccc(Cl)cc1Cl (stereo unspecified) | 92 | 97 | 61 |
